# Source: PubChem BioAssay (several laboratories)
# Most compounds without a hit are left out; they make up all but 7.6% or so of the library.
# M1 agonist = M1 muscarinic receptor agonists, primary screen, CHO-M1 cells, Fluo-4 calcium, agonist mode; AID 626, 2007; Muscarinic acetylcholine receptor M1; Fluo-4 calcium fluorescence; stronger effect = higher value; 64,000 compounds, 3% hits; B-score at 10 µM;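 active means fluorescence rise, raw or as B-score row- and column-corrected plate score, outside the 99.7% band of its plate's samples, either direction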
# Cav3 T inh = Cav3.2 calcium influx blockers – cell-based, Fluo-4 calcium fluorescence, FDSS, MLSMR library, primary screen. B-score at 10 µM. Voltage-dependent T-type calcium channel subunit alpha-1H (Homo sapiens), O95180. 100,000 compounds, 4% hits. Cav3.2-expressing cells; stronger effect = lower value;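 active means single-dose well whose peak fluorescence ratio is a statistical outlier from its plate by either plate-standardised score or position-corrected B-score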
# M1 antag = antagonists of rat M1 muscarinic receptor | Muscarinic acetylcholine receptor M1 (Rattus norvegicus), P08482 | B-score at 10 µM | 64,000 compounds, 3.4% hits | AID 628, 2007 | CHO-M1 cells, Fluo-4 calcium, ACh EC80 antagonist mode; stronger effect = lower value;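 active means calcium fluorescence response, raw or row-and-column corrected B-score, differing from the plate sample mean either way at a set confidence level, mostly lower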
# PLAP activator = PLAP enzyme activators, biochemical, luminescence, HTS; Alkaline phosphatase, placental type (Homo sapiens), P05187; purified PLAP enzyme, luminescent substrate read-out; stronger effect = higher value; activation fold at 20 µM; 96,000 compounds, 1.2% hits; AID 696, 2007; in the data active means activation fold above about 2
# Target sequence (P05187 whole entry, looked up): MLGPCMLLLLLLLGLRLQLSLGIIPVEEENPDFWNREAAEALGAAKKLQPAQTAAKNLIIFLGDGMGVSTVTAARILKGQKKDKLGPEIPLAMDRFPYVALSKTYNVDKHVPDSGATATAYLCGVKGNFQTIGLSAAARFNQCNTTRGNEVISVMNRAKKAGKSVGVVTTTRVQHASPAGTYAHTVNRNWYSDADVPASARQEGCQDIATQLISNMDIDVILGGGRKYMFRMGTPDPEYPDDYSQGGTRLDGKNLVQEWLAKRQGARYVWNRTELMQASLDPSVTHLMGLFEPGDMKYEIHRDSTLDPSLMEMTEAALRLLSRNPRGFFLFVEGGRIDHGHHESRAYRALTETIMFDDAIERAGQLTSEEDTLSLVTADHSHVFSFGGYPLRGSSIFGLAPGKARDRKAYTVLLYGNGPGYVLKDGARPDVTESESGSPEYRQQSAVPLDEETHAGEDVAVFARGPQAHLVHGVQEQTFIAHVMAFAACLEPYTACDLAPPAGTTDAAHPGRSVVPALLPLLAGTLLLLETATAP
# M1 agonist conf = rat M1 muscarinic receptor agonists, confirmation, CHO-M1 cells, Fluo-4 calcium, duplicate retest; shares compounds with M1 agonist; Fluo-4 calcium fluorescence, agonist mode; actives lie on both sides; fluorescence change (max-min) at 10 µM; 1,700 compounds, 19% hits; AID 1488, 2009;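 active means fluorescence change differs from the solvent-only DMSO control mean at a set confidence level in both duplicate runs; inconclusive means differs from solvent-only control mean in just one of two runs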;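 further: an EC20 dose of acetylcholine follows compound addition during the same imaging run; raw fluorescence intensity difference in instrument units with no normalization to controls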
# M4 ag counter = agonist activity at rat M4 receptor, confirmation, counter-screen for M1 allosteric modulator project, cell-based, agonist mode | fluorescence change (max-min) at 10 µM | shares compounds with M1 agonist | 1,700 compounds, 9% hits | AID 1741, 2009 | CHO M4/Gqi5 cells, Fluo-4 calcium fluorescence; actives lie on both sides;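 active means fluorescence change differing from the plate's solvent-only control wells at 99.7% confidence in both duplicates, whether higher or lower; inconclusive means differs from solvent controls in only one of two duplicates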
# * = called active by the depositor; ? = inconclusive; · = no result given.
SMILES,M1 agonist,Cav3 T inh,M1 antag,PLAP activator,M1 agonist conf,M4 ag counter
CCOc1ccc(C2=CS/C(=C(\C#N)c3nnc4n3CCCCC4)N2CC)cc1,3.83*,-0.17,-0.0564,1.4,-17.8,-38.4
COc1ccc(C2=NOC(C(=O)Nc3cccnc3)C2)cc1 (stereo not drawn),·,0.995,·,1,·,·
COc1ccccc1N(CC(=O)NCC1CCCO1)C(=O)CCC(=O)Nc1nccs1 (stereo not drawn),·,0.00782,·,·,·,·
CC(C)CNC(=O)c1c2c(nc3ccccc13)-c1ccccc1CC2,·,-1.25,·,0.8,·,·
CC1(C)Cc2c(C#N)c(N)sc(=S)c2CS1,0.439,-0.0939,0.478,1.1,·,·
CS(=O)(=O)N(CC(=O)NCc1ccncc1)Cc1ccc(Cl)cc1,2.16*,-0.106,-0.9,0.9,-5.68,-12.6
CS(=O)(=O)N(CC(=O)Nc1ccccc1)Cc1ccc(Cl)cc1,·,-0.399,·,0.8,·,·
CCC(=O)N1CCN(c2ccccc2NC(=O)c2cccc(C)c2)CC1,9.81*,0.885,-0.571,1.5,-14.5,?
CCOC(=O)C1=C(C)N(CCCC(=O)O)C(=O)NC1C(CC)CC (stereo not drawn),·,0.325,·,·,·,·
CCOc1ccc(NC(=O)CSc2nnc(Cc3cccn3C)n2-c2ccc(OC)cc2)cc1,-0.533,-2.75,0.854,1.4,·,·
Clc1ccc(-c2nc(Cc3ccccc3)no2)cc1,·,0.802,·,0.8,·,·
Cc1cnc(C(=O)Nc2ccccc2-c2ccc(C)o2)cn1,-0.0395,0.0477,-0.137,0.9,·,·
O=C1CC(c2ccc(F)cc2)Sc2ccccc2N1 (stereo not drawn),0,0.0221,0.0224,·,·,·
N#Cc1c(N)sc(=S)c2c1CCCCC2,13.3*,-1.61,-0.935,1.1,2.22,-10.1
COc1ccc(-n2c(C)nc3c(cnn3-c3ccc(Cl)cc3)c2=O)cc1,4.14*,-0.0117,-0.695,1,-9.64,-53.2
C#CCOCCOCCOCCNc1nc(N2CCN(C(=O)Cn3cc(CC(C)O)nn3)CC2)nc(N2CCN(C(=O)[C@H](C)n3cc(CCCN=C(N)N)nn3)CC2)n1 (stereo partly drawn),·,0.584,·,·,·,·
CC(C)c1nnc(NC(=O)CCC(=O)N2CCN(C3CCCCC3)CC2)s1,3.11*,0.982,-0.0268,1.6,?,-8.59
COc1ccc2[nH]c(=O)c(CN(CCCN(C)C)C(=O)Nc3ccc(F)cc3)cc2c1,0.0163,-2,-0.759,1.6,·,·
CCn1c(CSc2nc3ccccc3[nH]2)nc2cc(C(=O)O)ccc21,·,-0.766,·,1.9,·,·
O=C(CSc1ccc2nnc(-c3ccccn3)n2n1)N1CCN(c2ccccc2)CC1,3.25*,0.114,-0.585,1.3,-8.52,?
O=c1c2ccccc2n(Cc2cccc(F)c2)c(=O)n1C1CCCC1,·,·,·,0.8,·,·
COc1cc(C2CC(=O)Nc3ccccc3S2)cc(OC)c1OC (stereo not drawn),5.95*,·,-1.54,1,-7.17,?
COc1cccc(CNn2c(-c3cccc(C)c3)nc3ccccc3c2=O)c1O,8.57*,-0.49,-1.22,1.1,?,-42.9
COc1ccc(S(=O)(=O)C(C#N)c2nc3ccccc3nc2N2CCC(C)CC2)cc1 (stereo not drawn),3.95*,-0.33,0.898,1.1,?,-42.6
CN1CC=C2C(C#N)=C(N)C(C#N)(C#N)[C@H](c3cccs3)[C@H]2C1,·,-2.95,·,·,·,·
SMILES,M1 agonist,Cav3 T inh,M1 antag,PLAP activator,M1 agonist conf,M4 ag counter
COc1ccc(CCNc2oc(Cc3ccccc3)nc2C#N)cc1OC,6.5*,-1.47,-0.386,1.3,-30.7*,?
COc1ccc2c(=O)c(C(=O)NCCc3ccc(OC)c(OC)c3)c[nH]c2c1,4.89*,1.33,-0.919,1.6,?,?
CCOC(=O)c1c(C)oc2c1c(C=NCc1ccccn1)c(O)c1ccccc12,7.14*,·,-0.947,1.2,28.3,-17.8
Cc1nnc(SC(C)C(=O)Nc2ccc(S(=O)(=O)N3CCCCCC3)cc2)s1 (stereo not drawn),-2.46*,-2.69,0.0534,1.2,?,?
Cc1ccc2nc(SCC(=O)Nc3c(C)n(C)n(-c4ccccc4)c3=O)[nH]c2c1,2.93*,0.529,-0.0409,1.8,-7.1,-31.5
Cn1c(N2CCN(C(=O)C34CC5CC(CC(C5)C3)C4)CC2)nc2ccccc21,0.276,·,-0.426,0.9,·,·
Cc1ccc2nc(/C(C#N)=N/O)[nH]c2c1,3.56*,-0.824,1.24,1,?,-33
CC(C)c1nc2oc3c(NCC4CCCO4)ncnc3c2c2c1COC(C)(C)C2 (stereo not drawn),4.5*,·,-0.0586,1.3,-25.9,-41.6
OCCOCCNc1ncnc2nc[nH]c12,1.49,·,-0.027,1.1,·,·
CCOC(=O)COc1ccc(S(=O)(=O)NCc2ccncc2)cc1,7.56*,-5.31*,-2.41,1,-6.93,?
Fc1ccccc1N1CCN(Cc2nc(-c3ccc(Cl)cc3Cl)no2)CC1,-0.496,0.127,-0.0804,1.4,·,·
CCCCNC(=S)Nc1ccccc1F,·,0.293,·,0.9,·,·
O=S(=O)(Nc1cccnc1)c1ccc(C2CCCCC2)cc1,7.1*,-1.67,-3.1*,0.9,12.4,-15.4
Cc1ccc(Cl)cc1N1CCN(C(=O)C2CCN(S(=O)(=O)c3c(C)nn(C)c3C)CC2)CC1,8.03*,·,-2.61*,1.4,?,-58.7
COc1ccc(CN(C(=O)c2ccc(-c3ccccc3)[nH]2)C(C(=O)NCC2CCCO2)c2ccc(C)o2)cc1 (stereo not drawn),·,·,·,1.2,·,·
Cc1ccc(-c2nn[nH]n2)o1,4.31*,-0.483,0.0951,1.2,-15,?
CCOC(=O)N1C(=O)c2cc(OC)ccc2S1(=O)=O,3.19*,0.625,-0.000315,1.1,?,?
COc1ccc(C2=NOC(C(=O)N3CCN(c4ccccc4OC)CC3)C2)cc1 (stereo not drawn),2.58*,-0.0635,-1.4,1.1,-14.9,?
COc1ccc(CCNc2oc(COc3ccccc3F)nc2C#N)cc1OC,3*,-5.07*,-2.08*,1.7,-28,-85.2*
Cc1cc(C)c(C(=O)CSc2n[nH]c(=O)n2C2CC2)cc1C,-1.29,-0.766,0.00946,1.4,·,·
O=C(Nc1ccc(N2CCCC2)cc1)c1ccc(Br)o1,-0.418,-0.0656,0.58,1.2,·,·
N#Cc1ccc(COc2ccc(CCO)cc2-n2nc3ccccc3n2)cc1,5.48*,0.331,-0.62,1.5,7.04,-15
CCOc1nc(NCCc2ccc(OC)c(OC)c2)nc(NC(C)(C)CO)n1,2.13*,·,-1.25,1.2,?,-66
Cc1ccc(S(=O)(=O)Nc2c(C)n(C)n(-c3ccccc3)c2=O)cc1C(=O)NCc1ccccn1,0.625,-0.11,-0.112,1.4,·,·
Cc1ccc(C(C)C)c(OCC(=O)Nc2ccccc2N2CCN(C)CC2)c1,0.803,-2.08,-0.219,1.6,·,·
